Where “and” joins values, the source holds several entries; their conditions need not be identical. Identical values can stand only once. Unmarked numbers belong to inactive results. Inconclusive results are not listed. A call without a number means that no potency is given here. Calls of active or inactive are those of the source. Unless noted, calls come from the whole dose curve; as a rule, active = well fitted curve in the direction sought with a large enough effect; inconclusive = small, poorly fitted or top-dose-only effect, or another doubt; inactive = no such curve, though single readings can be large; an effect the other way counts as inactive or inconclusive.
How the values were obtained:
[1] = test system: Hek293T; experiment: Primary qHTS to identify gynecologic anti-cancer compounds using libraries of approved drugs and bioactive compounds (AID 1345084); conditions: Gynecologic cancer cell panel viability, ATPlite luminescence, 48 h, control line for the selectivity index; series mostly up to 57.5 µM; note: nearly all actives have a fitted effect of over 55% in size
In short: (§1)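 In this quantitative HTS, cell killing is estimated from loss of ATP-dependent luciferase light. Cells see five compound concentrations over a 48 h exposure.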

[2] = test system: JEG-3; experiment: as above; conditions: Gynecologic cancer cell panel viability, ATPlite luminescence, 48 h; series mostly up to 57.5 µM
In short: as §1

[3] = test system: OV90; experiment: as above; conditions: Gynecologic cancer cell panel viability, ATPlite luminescence, 48 h; series mostly up to 57.5 µM
In short: as §1

[4] = test system: PA-1; experiment: as above; conditions: Gynecologic cancer cell panel viability, ATPlite luminescence, 48 h; series mostly up to 57.5 µM
In short: as §1

[5] = test system: SKOV3; experiment: as above; conditions: Gynecologic cancer cell panel viability, ATPlite luminescence, 48 h; series mostly up to 57.5 µM
In short: as §1

[6] = test system: Tov-21-G; experiment: as above; conditions: Gynecologic cancer cell panel viability, ATPlite luminescence, 48 h; series mostly up to 57.5 µM
In short: as §1

[7] = test system: Tov112D; experiment: as above; conditions: Gynecologic cancer cell panel viability, ATPlite luminescence, 48 h; series mostly up to 57.5 µM
In short: as §1

[8] = qHTS assay to identify inhibitors of the type 1 interferon - major histocompatibility complex class I in skeletal muscle: Counter screen cell viability and HiBit confirmation (AID 1347412); conditions: iHSKM muscle cells + IFN-b, HiBiT or CellTiter-Glo, 24 h; Potency: HiBiT; Viability, at 45.9 µM (top of the series); note: nearly all actives have a fitted effect of over 60% in size
In short: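 HLA-B*08:01–HiBiT knock-in immortalized human myoblasts (C25cl48) stimulated with 4.0 ng/ml human IFN-beta and dosed with compound in a 12-point 1:3 titration (top final 46 uM). After 24 hrs at 37 C, HiBiT lytic luminescence or CellTiter Glo ATP read out.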

[9] = test system: astro; experiment: Drug repurposing screens with cells derived from glioblastoma tumor samples (AID 1345199); conditions: viability, ATP luminescence, 48 h; series mostly up to 45.9 µM; note: nearly all actives have a fitted effect of over 40% in size; note: potency is the fitted concentration of half-maximal effect
In short: (§2)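 Four patient lines of CD133+ GBM neurospheres were screened at several concentrations; hits were retested in those lines plus three slower-growing GBM lines, using 48-hour treatment and ATP-based viability.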

[10] = biological target: Nuclear receptor subfamily 1 group I member 2 (Rattus norvegicus) (UniProt Q9R1A7); experiment: qHTS assay for small molecule activators of the rat pregnane X receptor (rPXR) signaling pathway (AID 651751; call rule not given here); conditions: rPXR reporter cells, luciferase (One-Glo), 24 h
Sequence of Nuclear receptor subfamily 1 group I member 2 (Rattus norvegicus) (Q9R1A7 whole entry, looked up): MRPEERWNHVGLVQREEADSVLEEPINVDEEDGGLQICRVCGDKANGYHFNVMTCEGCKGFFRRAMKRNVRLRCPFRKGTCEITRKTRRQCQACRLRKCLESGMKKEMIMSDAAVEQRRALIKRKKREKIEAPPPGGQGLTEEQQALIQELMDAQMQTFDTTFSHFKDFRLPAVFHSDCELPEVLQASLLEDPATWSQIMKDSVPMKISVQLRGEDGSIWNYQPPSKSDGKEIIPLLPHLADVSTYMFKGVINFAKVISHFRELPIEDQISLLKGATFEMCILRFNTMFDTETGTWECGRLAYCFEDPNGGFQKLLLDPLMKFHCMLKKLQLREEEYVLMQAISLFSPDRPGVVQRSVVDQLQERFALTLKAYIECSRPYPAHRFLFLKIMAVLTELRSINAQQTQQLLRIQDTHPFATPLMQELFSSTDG

[11] = qHTS assay for small molecule activators of the human pregnane X receptor (PXR) signaling pathway (AID 720659; call rule not given here); conditions: DPX-2 HepG2 CYP3A4-luciferase, 24 h; series mostly up to 92.3 µM
[12] = Drug repurposing screens with cells derived from glioblastoma tumor samples (AID 1345199); conditions: GBM patient neurospheres viability, ATP luminescence, 48 h; note: nearly all actives have a fitted effect of over 40% in size; note: potency is the fitted concentration of half-maximal effect
In short: as §2

[13] = at 45.9 µM (top of the series), tumour line B
[14] = at 45.9 µM (top of the series), tumour line D
[15] = at 46.1 µM (top of the series), tumour line C

SMILES	Potency [1]	Potency [2]	Potency [3]	Potency [4]	Potency [5]	Potency [6]	Potency [7]	Potency [8]	Potency [9]	max response [10]	outcome [11]	activity, negative = cell killing [12, 13] [%]	Potency ([12]; tumour line A)	activity, negative = cell killing ([12]; at 91.6 µM (top of the series), tumour line B) [%]	activity, negative = cell killing ([12]; at 91.6 µM (top of the series), tumour line D) [%]	activity, negative = cell killing ([12]; at 99.2 µM (top of the series), tumour line C) [%]	activity, negative = cell killing [12, 14] [%]	activity, negative = cell killing [12, 15] [%]	activity, negative = cell killing ([12]; at 46 µM (top of the series), tumour line A) [%]
CC(C)(C)CC(=O)OCC(=O)[C@@]1(O)CC[C@H]2[C@@H]3CCC4=CC(=O)C=C[C@]4(C)[C@H]3[C@@H](O)C[C@@]21C	inactive	inactive	inactive	inactive	inactive	inactive	inactive	inactive	–	–	–	–	–	–	–	–	–	–	–
Oc1ccccc1	inactive	inactive	inactive	inactive	inactive	inactive	inactive	–	inactive	-2.24% and -1.02% and -2.45%	inactive	–	–	–	–	–	–	–	–
CO[C@@H]1[C@@H](O[C@@H]2O[C@H](C)[C@@H](O[C@H]3C[C@@](C)(O)[C@@H](O)[C@H](C)O3)[C@H](N(C)C)[C@H]2O)[C@@H](CC=O)C[C@@H](C)[C@@H](O[C@@H]2CC[C@H](N(C)C)[C@@H](C)O2)/C=C/C=C/C[C@@H](C)OC(=O)C[C@H]1OC(C)=O	inactive	inactive	inactive	inactive	inactive	inactive	inactive	–	inactive	–	–	-18.6	15.8 µM (active)	–	–	–	–	–	–
C[C@H]1C[C@@H]2[C@H]([C@@H](O)C[C@@]3(C)[C@H]2CC[C@]3(O)C(=O)CO)[C@@]2(C)C=CC(=O)C=C12	inactive	inactive	inactive	inactive	inactive	inactive	inactive	inactive	–	–	–	–	–	–	–	–	–	–	–
O=C(NO)c1ccccc1	inactive	inactive	inactive	inactive	inactive	inactive	inactive	–	inactive	-1.37%	inactive	–	–	-25.1	-20.6	-13.7	–	–	–
CCCCC(=O)OCC(=O)[C@H]1[C@H](C)C[C@H]2[C@@H]3C[C@H](F)C4=CC(=O)C=C[C@]4(C)[C@@]3(F)[C@@H](O)C[C@@]21C	inactive	inactive	inactive	inactive	inactive	inactive	inactive	inactive	inactive	–	–	-0.839	–	–	–	–	-9.99	14.8	–
NCC(=O)O	inactive	inactive	inactive	inactive	inactive	–	–	–	inactive	–	–	10.4	–	–	–	–	4.74	-6.24	1.41
CC(=O)OC/C=C(C)/C=C/C=C(C)/C=C/C1=C(C)CCCC1(C)C	inactive	inactive	inactive	inactive	inactive	inactive	inactive	–	inactive	–	–	-7.14	–	–	–	–	-23.4	-13.6	–
NC(=O)COCCN1CCN(C(c2ccccc2)c2ccc(Cl)cc2)CC1 (stereo unspecified)	inactive	inactive	inactive	inactive	inactive	inactive	inactive	–	inactive	–	–	-14	5.01 µM (active)	–	–	–	–	–	–
COc1cc(C=O)ccc1O	inactive	inactive	inactive	inactive	inactive	inactive	inactive	–	inactive	1.03% and -2.41%	inactive	-12.2	–	–	–	–	2.3	-15.5	–
CCN(CC)CC(=O)OCC(=O)[C@@]1(O)CC[C@H]2[C@@H]3CCC4=CC(=O)CC[C@]4(C)[C@H]3[C@@H](O)C[C@@]21C	inactive	inactive	inactive	inactive	inactive	inactive	inactive	inactive	–	–	–	–	–	–	–	–	–	–	–
CC(=O)OCC(=O)[C@@]1(O)CCC2C3CCC4=CC(=O)CC[C@]4(C)C3[C@@H](O)C[C@@]21C (stereo partly specified)	inactive	inactive	inactive	inactive	inactive	inactive	inactive	–	inactive	–	–	–	–	–	–	–	–	–	–
C[C@H](CN1CCCC1)C(=O)c1ccc(C(F)(F)F)cc1	inactive	inactive	inactive	inactive	inactive	inactive	inactive	–	inactive	–	–	-26.9	–	–	–	–	–	-22.1	–
COc1cc(C(=O)NC2CCCNC2)cc(OC)c1OC (stereo unspecified)	inactive	inactive	inactive	inactive	inactive	inactive	inactive	–	inactive	–	–	-2.35	–	–	–	–	-10.6	15.7	–
O=C1[C@@H]2[C@H]3CC[C@H](C3)[C@@H]2C(=O)N1CCCCN1CCN(c2ncccn2)CC1	inactive	inactive	inactive	inactive	inactive	inactive	inactive	–	inactive	–	–	-7.9	12.6 µM (active)	–	–	–	–	-10.5	–
O=C(O)/C=C(\CC(=O)O)C(=O)O	inactive	inactive	inactive	inactive	inactive	inactive	inactive	–	inactive	–	–	–	–	–	–	–	–	–	–

Source: PubChem BioAssay (NCATS)
